In PubChem BioAssay:

experiment: small-molecule binders of probe aInhba, primary screen, biochemical, small-molecule microarray, 635/667 nm fluorescence (AID 1148); details: higher = more signal;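 also: score merges 667nm spot fluorescence with signal-to-noise for antibody binding to printed compounds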

Compound | composite z-score
C[N+](C)(C)CCCCNC(=O)[C@H]1C[C@H]2C(=O)N[C@@H](Cc3ccccc3)C(=O)N2[C@H]1c1cccc(OCCO)c1 | 0.152
CC(C)[Si](C#CCCc1ccccc1)(O[C@H](c1ccccc1)c1cn(Cc2ccccc2)nn1)C(C)C | -0.179
COc1ccc([Si](C)(C)[C@@H]2[C@@H](CC(=O)N3Cc4ccccc4C[C@H]3CO)O[C@]3(C(=O)N(Cc4cccc(N5CCOC5=O)c4)c4ccccc43)[C@H]2C)cc1 | -0.0581
CN1C(=O)[C@@H]2[C@@H](CC(COc3ccccc3)=C3[C@@H](CCc4ccccc4)OB(O)C[C@@H]32)C1=O | -0.128
COc1cc(C(O)C2C=CC3C(=O)N(c4ccccc4)C(=O)C3N2Nc2ccccc2F)cc(OC)c1OC (stereo unspecified) | 0.177
CCCCN1CC=CC23O[C@@H]4/C=C\CCCOC(=O)C4[C@H]2C(=O)N(C(CO)C(C)C)[C@@H]3C1=O (stereo partly specified) | 0.419
O=C1N(CCS(=O)(=O)c2ccccc2)c2ccccc2C[C@]12N=C(c1ccc(OCCCO)cc1)O[C@@H]2c1ccccc1 | 0.0944
O=C1NC(=O)C2C1C=CC(C(O)c1ccc([N+](=O)[O-])cc1)N2Nc1ccccn1 (stereo unspecified) | -0.0059
O=C1[C@H]2C=C(I)[C@H](C[C@@H]2OCCCCCCO)[C@@]12CO2 | 0.255
CN(C)C(=O)[C@]1(Cc2ccccc2)N=C(c2ccc(OCCCO)cc2)O[C@@H]1c1ccccc1CN=[N+]=[N-] | 0.136
Cc1ccc(C(C)CC(O)C2C=CC3C(=O)N(C)C(=O)C3N2Nc2ccccc2)o1 (stereo unspecified) | 0.0588
CCCCCCc1nc(-c2ccc(-c3ccc(Cl)c(Cl)c3)o2)cc2c1[Si](C(C)C)(C(C)C)OC2 | -0.261
CC1CC/C=C\[C@H]2OC34C=CCN(c5ccc(Cl)cc5)C(=O)[C@H]3N(CCCCCCO)C(=O)[C@]4(C)C2C(=O)O1 (stereo partly specified) | -0.239
C=C(CCCC)/C(=C/C[C@H](OC(=O)c1ccncc1)c1cccc(OCCO)c1)c1cnc2ccccc2c1 | 0.0155
C[C@@H]1ON(c2ccccc2)[C@H](c2ccccc2)[C@H]1C(=O)O | 0.134
CCOC(=O)C1=CC[C@@H](c2ccc(OC)cc2)N(S(=O)(=O)c2ccc(C)cc2)[C@H]1CC | 0.152
COC(=O)[C@@]1(Cc2ccc(OC)cc2)[C@H]2c3cc(C(=O)N(C)C)[nH]c3C[C@H]2CN1C(=O)c1ccccc1 | -0.0645
CCCCC(O)C1C=CC2C(=O)N(c3ccccc3)C(=O)C2N1Nc1ccccc1 (stereo unspecified) | 0.0278
CC(C)OC(=O)CC(=O)CC(O)c1cccc([N+](=O)[O-])c1 (stereo unspecified) | -0.0221
O=C1NC(=O)C2C1C=CC(C(O)c1ccc(B(O)O)cc1)N2Nc1ccc(Cl)cc1Cl (stereo unspecified) | 0.0074
O=C1c2ccccc2[C@@]2(Cc3ccccc3N(Cc3ccccc3)C2=O)[C@H](c2ccc(CO)cc2)N1Cc1ccccc1Cl | -0.13
CO[C@H]1O[C@H](CO)[C@@H](OC(=O)Nc2ccccc2)[C@H](OC(=O)Nc2ccccc2)[C@H]1OC(=O)Nc1ccccc1 | 0.0343
COCCCNC(=O)[C@@]1(CCS(=O)(=O)c2ccccc2)COC(c2ccc(OCCCO)cc2)=N1 | 0.271
COc1ccc(C(O)C2C=CC3C(=O)NC(=O)C3N2Nc2ccc(Cl)cc2Cl)c2ccccc12 (stereo unspecified) | -0.0757
O=C1C[C@@](C(=O)O)(c2ccc([N+](=O)[O-])cc2)[C@@H](c2ccc(CO)cc2)N1C1CCCCC1 | -0.0645
CC(C)(C)N1CC=CC23O[C@@H]4/C=C\CCCOC(=O)C4[C@H]2C(=O)N(CCCCCO)[C@@H]3C1=O (stereo partly specified) | -0.258
